# Measurements: PubChem BioAssay (NCATS)
# “And” between values parts separate entries of the source, which are not always exact repeats. Identical values can stand only once. Results filed as inconclusive are left out. The source made the active and inactive calls. Unless noted, calls come from the whole dose curve; as a rule, active = well fitted curve in the direction sought with a large enough effect; inconclusive = small, poorly fitted or top-dose-only effect, or another doubt; inactive = no such curve, though single readings can be large; an effect the other way counts as inactive or inconclusive.
# Experiments:
# [1] = biological target: Calcium and integrin-binding protein 1 (Homo sapiens) (UniProt Q99828); test: Primary qHTS for Identification of Calcium Integrin Binding Protein 1 (CIB1) Competitor (AID 1508620);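 note: GST tagged CIB1 binding a fluorescein labelled alphaIIb integrin peptide tracer; top concentration of the series differs between compounds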
# Sequence of Calcium and integrin-binding protein 1 (Homo sapiens) (Q99828 whole entry, looked up): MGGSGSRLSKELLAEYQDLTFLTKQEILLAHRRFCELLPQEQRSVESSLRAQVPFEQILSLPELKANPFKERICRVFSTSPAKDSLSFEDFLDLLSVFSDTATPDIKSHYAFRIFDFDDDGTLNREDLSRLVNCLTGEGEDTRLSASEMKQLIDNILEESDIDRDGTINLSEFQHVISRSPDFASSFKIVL
# Procedure, shortened: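 Fluorescence polarization competition: GST-tagged CIB1 (1 uM final) preincubated with compound 15 min at room temperature, then FITC-labelled alphaIIb peptide (100 nM final) added. After 15 min at room temperature, polarization read at Ex 480/Em 540.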
# [2] = biological target: Cytochrome P450 2D6 (Homo sapiens) (UniProt P10635); test: Cytochrome P450 family 2 subfamily D member 6 (CYP2D6) small molecule antagonists: luciferase biochemical (cell-free) qHTS assay (AID 1645840; active = well fitted curve in the direction sought with a large enough effect in the repeat runs; an effect the other way counts as inactive or inconclusive; note: potency is the fitted concentration of half-maximal effect; nearly all actives have a fitted effect of over 55% in size)
# Sequence of Cytochrome P450 2D6 (Homo sapiens) (P10635 whole entry, looked up): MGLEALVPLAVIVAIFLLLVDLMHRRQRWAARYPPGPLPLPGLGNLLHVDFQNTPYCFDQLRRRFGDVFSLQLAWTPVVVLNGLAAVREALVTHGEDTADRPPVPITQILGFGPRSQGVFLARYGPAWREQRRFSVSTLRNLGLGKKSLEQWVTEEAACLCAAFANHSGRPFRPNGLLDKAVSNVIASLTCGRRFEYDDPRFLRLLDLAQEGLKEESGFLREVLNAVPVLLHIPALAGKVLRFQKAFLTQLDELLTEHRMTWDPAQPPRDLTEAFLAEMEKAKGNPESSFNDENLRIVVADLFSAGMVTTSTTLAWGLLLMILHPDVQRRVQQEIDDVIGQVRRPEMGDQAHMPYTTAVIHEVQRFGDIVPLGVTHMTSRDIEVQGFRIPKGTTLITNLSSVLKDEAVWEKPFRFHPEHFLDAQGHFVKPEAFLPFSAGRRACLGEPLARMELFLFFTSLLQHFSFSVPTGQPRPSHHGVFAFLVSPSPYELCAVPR
# Procedure, shortened: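 P450-Glo CYP2D6 system: proluciferin substrate converted by enzyme to luciferin, read by luminescence proportional to activity. Enzyme-substrate mix with compound 10 min at room temperature, then NADPH regeneration 1 h before detection reagent.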
# [3] = biological target: Cytochrome P450 2C9 (Homo sapiens) (UniProt P11712); test: Cytochrome P450 family 2 subfamily C member 9 (CYP2C9) small molecule antagonists: luciferase biochemical (cell-free) qHTS assay (AID 1645842; active = well fitted curve in the direction sought with a large enough effect in the repeat runs; an effect the other way counts as inactive or inconclusive; note: nearly all actives have a fitted effect of over 55% in size; note: potency is the fitted concentration of half-maximal effect)
# Sequence of Cytochrome P450 2C9 (Homo sapiens) (P11712 whole entry, looked up): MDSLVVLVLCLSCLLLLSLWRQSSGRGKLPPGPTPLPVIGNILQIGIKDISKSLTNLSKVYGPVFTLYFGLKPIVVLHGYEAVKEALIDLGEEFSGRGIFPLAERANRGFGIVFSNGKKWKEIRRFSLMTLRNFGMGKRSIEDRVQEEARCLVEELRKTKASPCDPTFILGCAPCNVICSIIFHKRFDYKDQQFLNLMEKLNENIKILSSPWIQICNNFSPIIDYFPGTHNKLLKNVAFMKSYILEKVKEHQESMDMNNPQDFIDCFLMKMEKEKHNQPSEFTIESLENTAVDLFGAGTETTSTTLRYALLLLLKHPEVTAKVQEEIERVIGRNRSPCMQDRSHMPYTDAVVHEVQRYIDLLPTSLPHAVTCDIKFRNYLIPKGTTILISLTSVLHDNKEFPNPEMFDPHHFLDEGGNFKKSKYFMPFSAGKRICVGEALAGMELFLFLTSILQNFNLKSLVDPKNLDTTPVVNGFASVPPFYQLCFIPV
# Procedure, shortened: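 P450-Glo CYP2C9 system: proluciferin substrate with enzyme in mix containing 0.4% BSA, 10 min at room temperature, then NADPH regeneration solution added and incubated 1 h at 37C. Detection reagent stopped reaction; luminescence read after 20 min as RLU.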
# [4] = Primary qHTS for inhibitors of nuclear receptor binding SET domain protein 2 (NSD2) in an isogenic RCH-ACV NSD2 p.E1099K mutant (9B) (AID 1645876); note: nearly all actives have a fitted effect of over 70% in size; note: potency is the fitted concentration of half-maximal effect
# [5] = Primary qHTS for inhibitors of nuclear receptor binding SET domain protein 2 (NSD2) in an RCH-ACV wild type WT cells (2C) (AID 1645877); note: nearly all actives have a fitted effect of over 70% in size; note: potency is the fitted concentration of half-maximal effect
Compound,Potency [1],Potency [2],Potency [3],Potency [4],Potency [5]
O=S(=O)(N[C@H]1CCCC[C@@H]1N1CCOCC1)c1ccc(Cl)cc1,inactive,5.35 µM (active),5.35 µM (active),inactive,inactive
N#Cc1cnc2c(Cl)cc(NCc3cn(CCN4CCCCCC4)nn3)cc2c1Nc1ccc(F)c(Cl)c1,inactive,0.849 µM (active),3.38 µM (active),20.5 µM (active),11.5 µM (active)
CC(C)CCNc1ncccc1C(=O)N1CCN(Cc2ccccc2)CC1,inactive,5.35 µM (active),10.7 µM (active),inactive,inactive
Cc1cc(NC(=O)NCCN2CCC(O)(Cc3ccccc3)CC2)c2ccccc2n1,inactive,8.49 µM (active),inactive,inactive,inactive
C[C@@H](Nc1ncnc2[nH]c(-c3ccc(O)cc3)cc12)c1ccccc1,inactive,1.34 µM (active),1.2 µM (active),5.78 µM (active) and 11.8 µM (active),5.78 µM (active) and 10.5 µM (active)
Cc1csc2c(N[C@@H](C)CN3CCN(S(=O)(=O)c4ccc(Cl)c(Cl)c4)CC3)ncnc12,inactive,0.425 µM (active),6.01 µM (active),2.9 µM (active),8.17 µM (active)
CCOC(=O)C1(CCOc2ccccc2)CCN(Cc2ccc(O)c(Cl)c2)CC1,inactive,0.425 µM (active),6.01 µM (active),23 µM (active),23 µM (active)
CN1CCN(Cc2ccc(NC(=O)Cc3ccc(Oc4cc(NC(=O)C5CC5)ncn4)cc3)cc2C(F)(F)F)CC1,inactive,15.1 µM (active),19 µM (active),0.649 µM (active),0.817 µM (active)
